PubChem BioAssay
Active and inactive are the calls of the source. Unless noted, no rule for the calls is given here.

Columns and labels:
[1] = anti-His antibody binders, primary screen, artefact control for SMM control protein annotation, biochemical, small-molecule microarray, 635 nm fluorescence (AID 1128); conditions: anti-His Alexa647 antibody binding, higher = more signal;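 also: score merges feature fluorescence with signal-to-noise for each printed compound spot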
[2] = system: Human papillomavirus type 1a E7 protein (residues 1-88); assay: HPV1a E7 small-molecule binders, primary screen, biochemical, small-molecule microarray, residues 1-88, 635 nm (AID 1129); conditions: small-molecule microarray binding, fluorescence 635 nm; higher = more signal
[3] = target: Focal adhesion kinase 1 (Homo sapiens) (UniProt Q05397); assay: small-molecule microarray binders of FAK, primary screen, biochemical, 635/667 nm fluorescence, BSA, DTT (AID 1130); conditions: PTK2 binding, 635 nm fluorescence, higher = more signal;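 also: composite of spot emission at 667 nm and signal to noise over triplicate slides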
[4] = system: Fibrinogen (Alexa647-labelled); assay: fibrinogen binders on compound microarrays, profiling panel, artefact control for SMM control-protein annotation, biochemical, small-molecule microarray, 635/667 nm fluorescence (AID 1131); conditions: fibrinogen-A647 binding fluorescence, higher = more signal;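 also: z-score merges 667 nm fluorescence with per-spot signal-to-noise over triplicate slides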
[5] = target: Follistatin (Homo sapiens) (UniProt P19883); assay: follistatin binders on small-molecule microarrays, primary screen, biochemical, small-molecule microarray, 635/667 nm fluorescence (AID 1132); conditions: FST binding, 635 nm fluorescence, higher = more signal
[6] = target: Fibroblast growth factor 2 (Homo sapiens) (UniProt P09038); assay: FGF2 binders on small-molecule microarrays, primary screen, biochemical, small-molecule microarray, 635/667 nm fluorescence (AID 1133); conditions: small-molecule microarray binding, FGF2, fluorescence 635/667; higher = more signal
[7] = mitochondrial membrane potential change in A549 cells, profiling panel, cell-based, JC-1 fluorescence, basal, 24 h, 100 nL (AID 1138); conditions: higher = more signal;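 also: A549 lung adenocarcinoma cells under basal conditions with no added stimulus; test concentration not given here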
Lefty1 = Lefty1 binders on small-molecule microarrays, primary screen, biochemical, small-molecule microarray, 635/667 nm fluorescence (AID 1139); conditions: small-molecule microarray binding, fluorescence 635/667; higher = more signal
[8] = system: wheat germ agglutinin (Triticum aestivum), Alexa647-labelled; assay: wheat germ agglutinin binders on compound microarrays, profiling panel, artefact control for SMM control-protein annotation, biochemical, small-molecule microarray, 635/667 nm fluorescence (AID 1140); conditions: WGA-A647 binding, 635 nm fluorescence, higher = more signal;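 also: score merges 667 nm feature emission with signal to noise over triplicate slides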
[9] = target: Luciferin 4-monooxygenase (Photinus pyralis) (UniProt P08659); assay: firefly luciferase enzyme inhibitors, primary screen, biochemical, luminescence, purified enzyme, 2006 set (AID 1141); conditions: SteadyGlo luminescence, 30 min, higher = more signal, called active from +8 up or from −8 down;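 also: cell-free assay with purified firefly luciferase at 100 ng per well in PBS; test concentration not given here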
[10] = system: Wnt5a (protein binding on small-molecule microarray); assay: Wnt5a binders on small-molecule microarray, primary screen, biophysical, 635/667 nm fluorescence (AID 1142); conditions: 635 nm fluorescence, higher = more signal;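 also: fluorescence read at 667 nm with signal to noise per printed feature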
[11] = cell viability in Huh7 cells, primary screen, cytotoxicity control for HCV replication inhibitor project, CellTiter-Glo luminescence, basal, 48 h (AID 1143); conditions: Huh7 HCV replicon, higher = more signal, called active from +8 up or from −8 down;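 also: Huh7 hepatoma cells carrying a hepatitis C replication reporter with no stimulus; test concentration not given here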
[12] = P. aeruginosa biofilm formation inhibitors, primary screen, PAO1 strain, BacTiter-Glo luminescence, LB-PBS (AID 1144); conditions: 12 h, higher = more signal
[13] = CREB reporter modulators without forskolin, primary screen, cell-based, PC12, CRE-LacZ reporter, unstimulated (AID 1145); conditions: no forskolin, luminescence, 4.5 h, higher = more signal, called active from +8 up or from −8 down
[14] = CREB reporter modulators under forskolin, primary screen, cell-based, PC12, CRE-LacZ reporter, forskolin-stimulated (AID 1146); conditions: luminescence, 4.5 h, higher = more signal, called active from +8 up or from −8 down;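 also: PC12 cells with 6xCRE LacZ reporter stimulated by forskolin 10 µM; beta-galactosidase reporter signal reflecting CREB driven transcription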
[15] = target: Streptavidin (Streptomyces avidinii) (UniProt P22629); assay: streptavidin binders on small-molecule microarray, primary screen, artefact control for SMM compound annotation, biophysical, 635/667 nm fluorescence (AID 1147); conditions: streptavidin binding, higher = more signal;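 also: signal reflects streptavidin binding to arrayed compounds as a control protein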
[16] = small-molecule binders of probe aInhba, primary screen, biochemical, small-molecule microarray, 635/667 nm fluorescence (AID 1148); conditions: higher = more signal;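 also: score merges 667nm spot fluorescence with signal-to-noise for antibody binding to printed compounds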
Torsin-1A (Homo sapiens) [17] = target: Torsin-1A (Homo sapiens) (UniProt O14656); assay: torsin A binders from cell lysate, primary screen, small-molecule microarray, wild-type, 635/667 nm (AID 1149); conditions: COS7 hTOR1A-WT lysate, 635 nm fluorescence, higher = more signal
Torsin-1A (Homo sapiens) [18] = target: Torsin-1A (Homo sapiens) (UniProt O14656); assay: small-molecule binders of mutant TOR1A in lysate, primary screen, cell lysate, small-molecule microarray, COS7 lysate, 635/667 nm fluorescence (AID 1150); conditions: COS7 hTOR1A mutant lysate, 635 nm fluorescence, higher = more signal;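 also: score pools 667 nm emission and signal to noise measuring lysate protein binding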
[19] = system: Sonic hedgehog protein (Shh); assay: small-molecule binders of Shh protein, primary screen, biochemical, small-molecule microarray, 635/667 nm fluorescence (AID 1151); conditions: small-molecule microarray binding, 635 nm fluorescence; higher = more signal;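 also: Shh protein binding to compounds spotted on small-molecule microarray slides; score combines spot fluorescence intensity with signal-to-noise across triplicate slides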

Sequence of Fibroblast growth factor 2 (Homo sapiens) (P09038 whole entry, looked up): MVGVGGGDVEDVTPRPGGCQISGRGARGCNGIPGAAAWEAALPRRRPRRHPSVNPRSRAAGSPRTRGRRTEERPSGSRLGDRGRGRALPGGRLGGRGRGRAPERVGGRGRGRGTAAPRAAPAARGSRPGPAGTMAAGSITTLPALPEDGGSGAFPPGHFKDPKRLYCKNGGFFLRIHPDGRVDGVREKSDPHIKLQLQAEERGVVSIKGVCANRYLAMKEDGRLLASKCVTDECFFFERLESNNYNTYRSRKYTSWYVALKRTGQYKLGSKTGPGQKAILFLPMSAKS
Sequence of Follistatin (Homo sapiens) (P19883 whole entry, looked up): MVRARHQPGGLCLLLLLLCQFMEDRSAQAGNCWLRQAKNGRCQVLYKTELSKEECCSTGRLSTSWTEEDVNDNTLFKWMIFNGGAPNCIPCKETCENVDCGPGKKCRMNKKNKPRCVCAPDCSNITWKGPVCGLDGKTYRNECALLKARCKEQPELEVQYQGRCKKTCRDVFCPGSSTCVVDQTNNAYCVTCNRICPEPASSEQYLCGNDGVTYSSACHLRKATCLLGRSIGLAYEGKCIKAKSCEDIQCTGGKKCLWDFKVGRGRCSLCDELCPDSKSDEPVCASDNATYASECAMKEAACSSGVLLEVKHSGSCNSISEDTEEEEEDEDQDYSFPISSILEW
Sequence of Streptavidin (Streptomyces avidinii) (P22629 whole entry, looked up): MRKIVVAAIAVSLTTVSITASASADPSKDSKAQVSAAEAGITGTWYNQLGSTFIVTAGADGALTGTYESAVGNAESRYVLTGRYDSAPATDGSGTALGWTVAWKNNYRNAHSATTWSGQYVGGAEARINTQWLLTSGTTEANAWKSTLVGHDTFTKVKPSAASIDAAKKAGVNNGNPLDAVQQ
Sequence of Torsin-1A (Homo sapiens) (O14656 whole entry, looked up): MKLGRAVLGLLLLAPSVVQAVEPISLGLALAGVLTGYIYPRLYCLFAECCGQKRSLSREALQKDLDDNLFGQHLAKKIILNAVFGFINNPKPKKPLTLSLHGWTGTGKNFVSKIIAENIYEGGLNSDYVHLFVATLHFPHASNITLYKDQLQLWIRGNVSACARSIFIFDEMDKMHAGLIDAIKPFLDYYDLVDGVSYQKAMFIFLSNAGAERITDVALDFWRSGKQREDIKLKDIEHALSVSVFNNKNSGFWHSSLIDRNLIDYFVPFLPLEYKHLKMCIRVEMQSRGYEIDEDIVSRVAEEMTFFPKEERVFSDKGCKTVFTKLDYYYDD
Sequence of Luciferin 4-monooxygenase (Photinus pyralis) (P08659 whole entry, looked up): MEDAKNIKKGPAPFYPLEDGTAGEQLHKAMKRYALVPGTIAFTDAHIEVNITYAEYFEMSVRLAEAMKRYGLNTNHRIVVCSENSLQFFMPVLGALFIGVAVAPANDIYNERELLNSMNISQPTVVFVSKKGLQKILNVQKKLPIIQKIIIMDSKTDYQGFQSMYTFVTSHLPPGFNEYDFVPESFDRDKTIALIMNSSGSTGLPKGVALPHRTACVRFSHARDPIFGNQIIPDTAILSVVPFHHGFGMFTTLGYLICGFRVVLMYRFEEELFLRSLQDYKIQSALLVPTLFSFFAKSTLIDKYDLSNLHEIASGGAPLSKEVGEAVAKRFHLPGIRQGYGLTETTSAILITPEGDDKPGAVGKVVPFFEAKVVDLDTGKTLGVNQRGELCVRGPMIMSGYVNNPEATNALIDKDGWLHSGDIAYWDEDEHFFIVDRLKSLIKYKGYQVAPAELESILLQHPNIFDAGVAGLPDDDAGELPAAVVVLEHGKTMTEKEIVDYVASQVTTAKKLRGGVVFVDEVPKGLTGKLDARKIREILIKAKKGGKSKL
Sequence of Focal adhesion kinase 1 (Homo sapiens) (Q05397 whole entry, looked up): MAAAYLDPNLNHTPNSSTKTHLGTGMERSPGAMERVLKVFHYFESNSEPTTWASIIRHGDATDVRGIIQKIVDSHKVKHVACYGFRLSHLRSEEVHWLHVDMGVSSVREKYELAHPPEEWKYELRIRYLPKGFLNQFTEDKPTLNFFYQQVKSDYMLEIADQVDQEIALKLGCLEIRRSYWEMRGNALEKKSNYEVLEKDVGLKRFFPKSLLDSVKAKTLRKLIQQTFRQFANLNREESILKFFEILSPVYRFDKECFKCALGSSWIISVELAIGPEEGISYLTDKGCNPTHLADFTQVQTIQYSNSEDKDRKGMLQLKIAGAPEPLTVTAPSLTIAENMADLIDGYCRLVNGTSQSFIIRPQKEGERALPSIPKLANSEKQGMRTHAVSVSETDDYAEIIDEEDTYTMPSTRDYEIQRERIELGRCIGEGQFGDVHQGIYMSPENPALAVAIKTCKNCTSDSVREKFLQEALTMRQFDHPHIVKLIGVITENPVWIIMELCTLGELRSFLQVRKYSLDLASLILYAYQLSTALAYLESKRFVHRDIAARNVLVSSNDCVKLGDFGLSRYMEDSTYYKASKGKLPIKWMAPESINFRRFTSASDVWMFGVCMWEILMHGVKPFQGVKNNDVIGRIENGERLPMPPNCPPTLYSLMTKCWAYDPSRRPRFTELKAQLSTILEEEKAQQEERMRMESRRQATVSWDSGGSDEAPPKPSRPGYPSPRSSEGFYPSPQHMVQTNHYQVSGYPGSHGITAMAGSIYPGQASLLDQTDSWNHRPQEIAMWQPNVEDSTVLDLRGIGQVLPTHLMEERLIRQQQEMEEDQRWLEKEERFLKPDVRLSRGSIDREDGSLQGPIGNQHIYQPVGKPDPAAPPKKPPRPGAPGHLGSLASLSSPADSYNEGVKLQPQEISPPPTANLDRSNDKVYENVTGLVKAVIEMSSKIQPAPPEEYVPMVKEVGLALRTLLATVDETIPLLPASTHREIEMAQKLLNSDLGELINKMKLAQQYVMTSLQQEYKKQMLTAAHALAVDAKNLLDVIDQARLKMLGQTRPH

SMILES | composite z-score [1] | composite z-score [2] | composite z-score [3] | composite z-score [4] | composite z-score [5] | composite z-score [6] | z-score [7] | composite z-score (Lefty1) | composite z-score [8] | z-score [9] | composite z-score [10] | z-score [11] | z-score [12] | z-score [13] | z-score [14] | composite z-score [15] | composite z-score [16] | composite z-score (Torsin-1A (Homo sapiens) [17]) | composite z-score (Torsin-1A (Homo sapiens) [18]) | composite z-score [19]
O=C1C2C=CC(C(O)c3cccc(O)c3)N(Nc3ccc([N+](=O)[O-])cc3)C2C(=O)N1c1ccccc1 (stereo not given) | 1.18 | 0.785 | 0.264 | 0.578 | 0.418 | 0.526 | -1.15 | 0.292 | 0.0289 | 0.931 (inactive) | 0.22 | -0.933 (inactive) | -0.271 (inactive) | -0.257 (inactive) | -0.489 (inactive) | 0.514 | 0.0649 | 0.331 | 0.132 | -0.164
C=C(COC)C(=O)CC[C@@H](OC(C)=O)c1cccc(OCCO)c1 | 0.0219 | -1.04 | -0.653 | 0.567 | 1.09 | 1.48 | 0.655 | 0.146 | 0.0226 | -1.76 (inactive) | -0.124 | -0.3 (inactive) | 0.423 (inactive) | 3.3 (inactive) | 2.95 (inactive) | -1.07 | -0.128 | 0.672 | -0.708 | 0.358
C=CCOC(=O)[C@@]1(Cc2ccccc2)C[C@H]2CO[C@H](c3ccc(OC)cc3)N2C1=O | 0.848 | 0.191 | 0.575 | 0.494 | 0.3 | 0.186 | 0.272 | 0.55 | 0.133 | -0.0402 (inactive) | -0.0728 | -1.08 (inactive) | 0.572 (inactive) | 2.72 (inactive) | 0.892 (inactive) | 0.911 | -0.0719 | 0.91 | 0.456 | 0.235
CO[C@H]1O[C@H](CO)[C@@H](OC(=O)Nc2ccc3c(c2)OCO3)[C@H](OC(=O)Nc2ccc3c(c2)OCO3)[C@@H]1OC(=O)Nc1ccc2c(c1)OCO2 | 1.67 | 1.3 | 0.347 | 1 | 0.997 | 0.366 | 0.0347 | 0.484 | 0.682 | -9.67 (active) | 0.523 | -2.3 (inactive) | 0.506 (inactive) | 0.643 (inactive) | -1.48 (inactive) | 1.11 | -0.0087 | 0.967 | 1.05 | 0.164
CCOC(=O)C1=C[C@@H](C(C)C)N(S(=O)(=O)c2ccc(C)cc2)[C@H]1c1ccc(C(F)(F)F)cc1 | 0.922 | 1.22 | 0.224 | 0.975 | 0.929 | 0.604 | 2.67 | 0.895 | 0.909 | 0.612 (inactive) | 0.418 | -3.82 (inactive) | 0.803 (inactive) | 0.939 (inactive) | -1.13 (inactive) | 0.908 | -0.12 | 0.505 | 0.682 | 0.217
COC(=O)[C@@]1(Cc2ccc(F)cc2)[C@H]2c3cc(C(=O)N4CCCC4)n(CCc4c[nH]c5ccccc45)c3C[C@H]2CN1C(=O)c1ccccc1 | 1.56 | 1.26 | 1.27 | 0.97 | 0.867 | 0.577 | 0.775 | -0.627 | 0.816 | 2.04 (inactive) | 0.407 | -3.01 (inactive) | 1.82 (inactive) | 0.587 (inactive) | 0.668 (inactive) | 1.91 | 0.668 | -0.0812 | 0.321 | -0.393
CCCCC(CC)C(O)C1C=CC2C(=O)N(c3ccccc3)C(=O)C2N1Nc1ccccc1F (stereo not given) | 2.22 | 1.2 | 0.1 | -0.209 | 0.729 | -0.315 | -1.04 | 0.276 | 0.357 | 1.61 (inactive) | 0.507 | -2.32 (inactive) | -0.786 (inactive) | -0.433 (inactive) | -0.208 (inactive) | 0.0844 | -0.128 | 0.136 | 0.663 | -0.045
CC(C)N1C(=O)C[C@@](C(=O)NC2CC2)(c2ccc([N+](=O)[O-])cc2)[C@H]1c1ccc(CO)cc1 | 1.7 | -0.0823 | 0.403 | -0.793 | 0.323 | 0.362 | -0.544 | -1.11 | -0.545 | -0.254 (inactive) | -0.0471 | -4.5 (inactive) | -0.0956 (inactive) | 1.82 (inactive) | -0.673 (inactive) | -0.677 | -0.252 | -1.39 | 1.4 | -0.161
C[N+](C)(C)CCCCCCNC(=O)[C@@H]1C[C@@H]2C(=O)N3CCC[C@H]3C(=O)N2[C@@H]1c1ccc(O)cc1 | 1.36 | 0.451 | 0.0225 | -0.472 | 1.4 | 1.42 | -1.19 | 1.3 | 0.6 | 0.824 (inactive) | 0.311 | 0.143 (inactive) | -0.573 (inactive) | -0.663 (inactive) | -0.62 (inactive) | -0.31 | -0.0762 | 1.25 | 1.15 | 2.12
C=C(COC)/C(=C/C[C@H](OC(=O)c1ccncc1)c1ccccc1OCCO)c1cc(C(=O)OC)ccc1OC | 0.717 | 1.06 | 0.319 | 0.148 | 1.17 | 0.66 | 0.416 | 1.32 | 0.925 | -0.756 (inactive) | 0.163 | -2.17 (inactive) | 0.492 (inactive) | 11.9 (active) | 2.47 (inactive) | -0.275 | -0.0136 | 1.19 | 0.664 | 1.71
